Assay outcomes (PubChem BioAssay)
USP28 block: human USP28 deubiquitinase inhibition | Q96RU2 | purified USP28, Ub-rhodamine cleavage fluorescence, 30 min | inhibition, % at 25 µM | 3% of 47,000 active
USP17 block: blocks human USP17 ubiquitin-rhodamine cleavage. 6.5% of 47,000 active. AID 1645855. A8MUK1. purified USP17, Ub-rhodamine cleavage fluorescence, 3 h. inhibition, % at 50 µM
Target sequence (A8MUK1 whole entry, looked up): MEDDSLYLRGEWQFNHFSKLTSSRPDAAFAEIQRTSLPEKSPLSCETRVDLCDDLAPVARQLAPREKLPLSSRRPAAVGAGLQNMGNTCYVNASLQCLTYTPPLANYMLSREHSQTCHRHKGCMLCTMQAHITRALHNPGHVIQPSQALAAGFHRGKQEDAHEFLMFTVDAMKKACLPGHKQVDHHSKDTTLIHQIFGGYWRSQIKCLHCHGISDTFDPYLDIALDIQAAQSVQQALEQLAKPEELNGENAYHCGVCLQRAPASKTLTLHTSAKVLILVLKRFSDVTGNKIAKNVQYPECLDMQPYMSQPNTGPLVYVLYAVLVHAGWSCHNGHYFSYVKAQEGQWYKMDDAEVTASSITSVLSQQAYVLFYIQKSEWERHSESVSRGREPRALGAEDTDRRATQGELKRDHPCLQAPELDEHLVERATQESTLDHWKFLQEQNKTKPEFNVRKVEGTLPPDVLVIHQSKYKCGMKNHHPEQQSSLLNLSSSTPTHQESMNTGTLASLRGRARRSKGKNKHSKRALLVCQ
USP8 inh: inhibitors of human USP8 deubiquitinase; P40818; purified USP8, Ub-rhodamine cleavage fluorescence, 30 min; inhibition, % at 20 µM; 4.2% of 47,000 active; AID 1645853
USP30 block: inhibitors of human USP30 deubiquitinase | inhibition, % at 25 µM | Q70CQ3 | purified USP30, Ub-rhodamine cleavage fluorescence | 5.3% of 47,000 active
Of the large screens only hits and unclear results are named; the others gave an inactive call. The list is not random: actives were taken first. Their share in the collection is about 13%. No stated cut-off is given here; in the data, active means inhibition above about 30%; inactive means the rest.

O=C(c1cc2occc2c(Nc2ccc(F)cc2)n1)N1CCN(c2ccccn2)CC1	USP17 block 33.7
Cc1ccc(S(=O)(=O)N(C)c2c(C)ccc(S(=O)(=O)N3CCCCC3)c2C)cc1	USP30 block 30
COc1ccccc1NC(=O)/C=C\c1cn(-c2ccccc2)nc1-c1cccc([N+](=O)[O-])c1	none
Fc1cccc(-n2cc(-c3noc(-c4ccc[nH]4)n3)nn2)c1	USP28 block 46.0, USP17 block 43.1, USP8 inh 34.6, USP30 block 77.0
O=c1[nH]c(N2CCCCC2)nc2c1CCN(Cc1cccn1-c1cccnc1)C2	none
CCOc1cc2c(cc1OCC)C(c1ccc(OC)cc1)N(c1ccc(OC)c(Cl)c1)C(=O)C2 (configuration not stated)	USP8 inh 36
COc1ccc(/C=C(\NC(=O)c2ccc(Br)cc2)C(=O)NCCc2c(C)[nH]c3ccccc23)cc1	USP30 block 34
COc1cccc(-c2nc(C(N)=O)c3[nH]c(=O)n(-c4ccc5c(c4)OCO5)c3n2)c1O	USP8 inh 31
O=C(C1CC1)N1CCCC(c2ccnc(Nc3ccc(F)cc3)n2)C1 (configuration not stated)	none
O=C(Nc1ccc(SCc2nnc(-c3ccccc3)o2)cc1)C1CC1	USP28 block 61
CCOC(=O)c1ccc(N2C(=O)c3n[nH]c(C)c3C2c2ccc(Cl)cc2)cc1 (configuration not stated)	none
O=C(NC1CCCCCC1)c1cccc(S(=O)(=O)Nc2cc(C(F)(F)F)ccc2Cl)c1	USP17 block 33.4, USP30 block 30.6
Cc1nc(C)n(CC2CCCCN2Cc2nc(-c3ccoc3)no2)n1 (configuration not stated)	none
O=S(=O)(NCCc1nc(-c2ccc(Cl)cc2)no1)c1ccc(F)cc1	USP30 block 39
Cc1nc(-c2ccc(C(=O)NCc3ccc(F)cc3)cc2)cs1	USP17 block 52
Cc1ccccc1OCC(=O)NCc1cc(-c2ccc3c(c2)OCO3)on1	none
COC(=O)C(C)Sc1ncnc2c1nnn2-c1ccc(OC)cc1 (configuration not stated)	USP17 block 37.4 (no result: USP28 block, USP30 block)
CCc1ccc(C(=O)COC(=O)c2cccnc2Nc2ccccc2F)cc1	none
Cc1cccc(C)c1NC(=O)C1(NC(=O)C(C)O)CCCC1 (configuration not stated)	none (no result: USP28 block, USP30 block)
COc1ccc(O)c(C(=O)c2cc(C#N)c(=O)n(-c3cccc(C(F)(F)F)c3)c2)c1	USP8 inh 65
Cc1ccc(-c2nc(CNC(=O)Cc3ccccc3)cs2)cc1	none
CCOC(=O)C1C(=O)NC(c2ccccc2)=NC1c1ccc(C(F)(F)F)cc1 (configuration not stated)	USP30 block 41
Cn1c2ccccc2c(=O)c2c(=O)n(Cc3ccccc3)c(-c3ccc(C(C)(C)C)cc3)nc21	USP17 block 50
Cc1ccc(C)c(NC(=O)Cc2nc(-c3ccccc3)n[nH]2)c1	none
Cc1ccc(NC(=O)c2nnn(-c3ccccc3)n2)cc1F	USP28 block 56
COc1ccc(NS(=O)(=O)c2ccc(C)c(NC(=O)CCOc3cccc(C)c3)c2)cc1	none
O=c1c(Cc2ccccc2)coc2ccccc12	USP28 block 49.9
CC(C)NC(=O)N1CCC2(CC1)OC(C(=O)N1CCOCC1)Cn1ccnc12 (configuration not stated)	none
COc1ccc(Cn2cc(S(=O)(=O)N3CCCCCC3)ccc2=O)cc1	none
Cc1ccc(N2C(=O)NC(c3ccc(F)cc3)(C(F)(F)F)C2=O)cc1 (configuration not stated)	none
Cc1cc(C)c2c(N)c(C(=O)Nc3ccccc3Br)sc2n1	USP17 block 77 (no result: USP28 block, USP30 block)
O=C(Nc1ccc(-n2nnc(C(=O)N3CCCC3)n2)cc1)c1cccc(Cl)c1	none
Cc1cccc(OCC(=O)Nc2ccc3c(c2)nc(CCN2CCC(C)CC2)n3C)c1	none
Cc1ccc(C(=O)O)cc1NC(=O)C(Sc1cccc(NC(=O)c2cccc(Cl)c2)c1)c1ccccc1 (configuration not stated)	USP28 block 46.7, USP17 block 84.7, USP8 inh 39.6, USP30 block 91.1
Cc1cccc(NC(=O)Nc2nnc(CC(=O)NCc3ccccc3)s2)c1C	none
Cn1c(=O)c(C(=O)Nc2cccc(F)c2)c(O)c2ccccc21	none
Cn1c(C(=O)N2CCCC(c3ncc(Cc4cccc(F)c4)o3)C2)cc(=O)n(C)c1=O (configuration not stated)	none
COc1ccc(-c2nc3ccccc3o2)cc1NC(=O)c1cccs1	none
O=C(CCCn1c(=O)c2ccccc2n(CC(=O)NCc2ccccc2Cl)c1=O)NCc1ccc2c(c1)OCO2	USP28 block 33, USP8 inh 73, USP30 block 66
O=S(=O)(c1cccc(Cl)c1)N1CCOC(c2ccc(F)cc2)C1 (configuration not stated)	none
COc1ccc(Cl)cc1NC(=O)Cn1c(=O)n(CCC(=O)NC2CCCC2)c(=O)c2ccccc21	none
COC(=O)c1ccc(N2CCN(C(C)=O)CC2)c(NC(=O)COc2ccc([N+](=O)[O-])cc2)c1	USP8 inh 80
O=C1C/C(=C\c2cccc(Br)c2)Cc2ccccc21	USP28 block 34
NC(=O)CSc1nnc2ccc(-c3ccc4c(c3)OCO4)nn12	none
Fc1ccc(Cn2cc(-c3noc(-c4cccnc4)n3)nn2)cc1	none
O=C(Nc1cc(F)c2nc(N3CCOCC3)ccc2c1)C1CCC1	USP17 block 42, USP8 inh 78
Nc1cccnc1Sc1ccccn1	USP8 inh 40
Cc1cnc(NC(=O)c2cc3c(C)nn(Cc4ccccc4Cl)c3s2)s1	USP8 inh 56
COc1ccccc1CC(=O)Nc1cnc(-c2ccccc2)nc1	none
O=C(NC1CC1)c1nc(-c2cn(-c3ccc(Cl)cc3)nn2)no1	USP8 inh 39.6
O=C1CC(c2ccc(F)cc2)Cc2nc(N3CCc4ccccc4C3)ncc21 (configuration not stated)	none
COc1ccc(NC(=O)C2Oc3ccc(C)cc3NC2=O)cc1Cl (configuration not stated)	USP17 block 75
Cc1cc2cccc(C)c2nc1SCC(=O)NCc1ccccc1	USP30 block 47
CN1C(C(=O)NC2CCCC2)=CC(c2ccco2)=NS1(=O)=O	none
Cc1ccc(Cn2cc(S(=O)(=O)N3CCCCC3)ccc2=O)cc1	none
O=C(Nc1cc(C(F)(F)F)cc(C(F)(F)F)c1)c1c(F)cccc1Cl	USP28 block 32.7, USP30 block 32.7
CCn1cc(-c2cc(C(=O)N3CCC[C@]4(C)NCCC[C@@H]34)on2)cn1	none
CCc1ccc(-c2cc3c(=O)n(Cc4nc(-c5ccccn5)no4)ccn3n2)cc1	USP17 block 31
O=C(O)CCCC(=O)N1CCc2cc(S(=O)(=O)N3CCCC3)ccc21	none
Cn1nc(C(=O)Nc2cccc(F)c2)c(=O)c2ccccc21	USP17 block 45, USP30 block 37
COc1ccc(C(=O)Nc2ccc3c(c2)N(C(=O)C2CC2)CCC3)cc1OC	USP28 block 33
